# Assay outcomes as filed in PubChem BioAssay.
# Rows were chosen to be rich in hits. Some 10% of all compounds tested hit in one or more screens of this group.
# G9a inh: G9a (human) methyltransferase inhibition | 350,000 compounds, 8.8% hits | Potency, µM (highest dose often 102 µM), inactives show top-dose activity, negative = inhibition, most hits filed as inhibitors | G9a H3K9 monomethylation, AlphaScreen, 2 h | AID 504332; note: % is set by controls: 0 for no effect and ±100 for the full control effect; nearly all actives have a fitted effect of over 75% in size
# Target sequence (Q96KQ7 913-1193 limits assumed): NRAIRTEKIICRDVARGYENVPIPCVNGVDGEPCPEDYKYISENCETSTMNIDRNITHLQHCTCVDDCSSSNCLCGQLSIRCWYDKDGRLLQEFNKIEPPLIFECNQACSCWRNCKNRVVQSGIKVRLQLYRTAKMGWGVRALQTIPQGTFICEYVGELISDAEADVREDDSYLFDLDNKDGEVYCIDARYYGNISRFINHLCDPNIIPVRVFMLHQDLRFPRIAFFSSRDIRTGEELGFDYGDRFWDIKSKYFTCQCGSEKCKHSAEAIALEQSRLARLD
#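 Using a bead-based AlphaScreen, monomethylated H3K9 product from 2 h room-temperature reactions (G9a 20 nM, peptide 500 nM, SAM 20 uM) was detected with 0.5 ug/mL rabbit anti-H3K9me1 antibody.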
# HP1b binding inh: inhibitors of HP1-beta chromodomain binding to methylated histone tails; 390,000 compounds, 0.56% hits; P83916; AID 540317; Potency, µM (titrated, usually from 114 µM), for the others: at the top dose activity change, negative = inhibition, actives largely listed as inhibitors; AlphaScreen HP1-beta / biotin-H3K9me3 peptide binding; note: nearly all actives have a fitted effect of over 70% in size
# Target sequence (P83916 whole entry, looked up): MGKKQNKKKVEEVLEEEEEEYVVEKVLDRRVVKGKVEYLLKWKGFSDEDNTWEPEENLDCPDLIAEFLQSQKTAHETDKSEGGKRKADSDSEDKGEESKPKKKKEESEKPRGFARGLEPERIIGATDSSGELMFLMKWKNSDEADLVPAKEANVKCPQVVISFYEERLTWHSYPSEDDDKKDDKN
#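 Compound inhibition of the preformed complex between 50 nM HP1-beta and 50 nM biotinylated H3K9me3 peptide was read by AlphaScreen. Buffer was PBS pH 7.4 with 0.01% Tween-20. Incubations ran 30 min at room temperature, with 10 ug/mL donor/acceptor beads.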
# BAZ2B inh: inhibitors of human BAZ2B bromodomain | AlphaScreen BAZ2B-H3K14Ac peptide displacement | Potency, µM (series often up to 114 µM), for inactives: at the highest dose activity change, negative = inhibition, hits mostly inhibitors | 360,000 compounds, 4.4% hits | AID 504333; note: % is set by controls: 0 for no effect and ±100 for the full control effect; nearly all actives have a fitted effect of over 60% in size
#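 BAZ2B (50 nM) with biotin-H3(5-23)K14Ac peptide (50 nM) in PBS pH 7.4, 0.01% Tween-20, preformed 30 min, then compound 30 min at room temperature; top concentration 110uM. AlphaScreen streptavidin donor/nickel chelate acceptor beads (10 ug/mL final), 20 min dark, signal read.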
# GLS inh: glutaminase GLS (human) inhibition | O94925 | GLS enzymatic activity, qHTS titration | Potency, µM (top dose mostly 45.5 µM), for the others: at the top dose activity change, negative = inhibition, usual class: inhibitors | 410,000 compounds, 0.21% hits | AID 624170; note: % is set by controls: 0 for no effect and ±100 for the full control effect
#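 Compounds were pin-transferred onto hKGA, after which L-glutamine (1 mM solution) and a detection mix of glutamate oxidase, HRP and Amplex Red were added. Initial and 30 min RT fluorescence reads were collected.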
# JMJD2A Tudor inh: blocks the human JMJD2A Tudor domain | AID 504339 | 390,000 compounds, 4.4% hits | Potency, µM (top dose mostly 114 µM), for the others: at the highest dose activity change, negative = inhibition, most hits filed as inhibitors | AlphaScreen JMJD2A-Tudor / H3K4me3 peptide binding; note: % is set by controls: 0 for no effect and ±100 for the full control effect; nearly all actives have a fitted effect of over 50% in size
# Active calls of the source: *; ? = inconclusive; / = no result given; [ ] = dose if it differs, or a comment. Calls come from the whole dose curve; as a rule, active = well fitted curve in the direction sought with a large enough effect; inconclusive = small, poorly fitted or top-dose-only effect, or another doubt; inactive = no such curve, though single readings can be large; an effect the other way counts as inactive or inconclusive. Potency is the fitted concentration of half-maximal effect.
SMILES,G9a inh,HP1b binding inh,BAZ2B inh,GLS inh,JMJD2A Tudor inh
COc1cc([N+](=O)[O-])cc(/C=N/NC(=O)CC#N)c1O,50.1µM*,/,8.91µM*,/,/
O=C(Nc1cc(S(=O)(=O)Nc2ccc(Cl)cc2)ccc1N1CCCCC1)c1ccc(F)cc1Cl,10µM*,?,-32.2%,-2.9%,-22.5%
CC(C)CNC(=O)c1coc(=O)c(Br)c1,-31.9%[59 µM],26.0%,8.0%,/,-8.4%
CCOC(=O)c1ccc(NC(=O)CSc2nc(C)cc(=O)[nH]2)cc1,?,?,50.1µM*,?,44.7µM*
O=S1(=O)CCOCCCN1Cc1ccccc1Br,6.3%,29.3%,-9.3%,-1.4%,-2.1%
CC(C)C1Cc2c(C#N)c(N)n(C)c(=S)c2CO1 (stereo unspecified),50.1µM*,25.3%,-12.6%,0.2%,-12.3%
CN1CCN(/N=C/c2ccc(N(c3ccccc3)c3ccccc3)cc2)CC1,8.4%[12.7 µM],-38.3%,35.5µM*,-6.4%,17.8µM*
CC(C)[C@@H]1Cc2[nH]c(=O)[nH]c(=O)c2[C@H](C)O1,/,/,/,4.6%,/
COc1ccc(OCc2nnc3n2N=C(c2ccc(OC)cc2)CS3)cc1,50.1µM*,29.1%,-31.7%,-0.5%,?
Cn1c(-c2sc3cc(C(F)(F)F)cnc3c2-c2ccccn2)n[nH]c1=S,6.31µM*,23.2%,-15.9%,4.7%,14.1µM*
COc1ccc(C(=O)NCC(c2ccc3c(c2)OCO3)N2CCN(C)CC2)cc1OC (stereo unspecified),12.0%[59 µM],55.1%[57 µM],39.1%,2.1%,-0.3%
COc1ccc2c(C)c(CCC(=O)NCc3ccc(C)cc3)c(=O)oc2c1,-0.6%[59 µM],26.0%,-6.3%,-4.3%,-12.8%
COc1ccc(N2CCN(C(=O)CN(c3ccccc3)S(=O)(=O)c3ccc(OC)cc3)CC2)cc1,10µM*,?,?,/,56.2µM*
Cc1ccc(OCC(=O)NNC(=S)NC(=O)C(C)(C)C)c(Br)c1,25.1µM*,-5.5%,-2.5%,10.9%,?
COc1ccc(NS(=O)(=O)c2ccc(C)c(C(=O)NCC(c3ccco3)N(C)C)c2)cc1 (stereo unspecified),13.3%[0.501 µM],12.5%,7.2%,11.8%,-26.7%
COc1ccc(CNc2nc3ccccc3n2C)c(OC)c1,10.9%,22.2%,-9.9%,-17.8%,-11.3%
Cc1cc(Nc2ccc3c(c2)OCCO3)c2ccccc2n1,?,-7.1%,-8.0%,18.3%,-20.1%
COc1ccc(C2CC(=O)C(C(c3ccc(O)cc3)C3C(=O)CC(c4ccc(OC)cc4)CC3=O)C(=O)C2)cc1 (stereo unspecified),25.1µM*,/,-36.2%,/,/
CC(C)c1ccc(NC(=O)c2ccc3c(c2)C(=O)N(Cc2cccnc2)C3=O)cc1,100.3%,16.8%,5.7%,-3.9%,-18.3%
CNC(C)C#Cc1ccc2c(=O)c3c(OC)cccc3oc2c1 (stereo unspecified),/,/,-5.7%,/,/
COc1ccc(N2CCN(Cc3nc(N)nc(N4CCCc5ccccc54)n3)CC2)cc1,44.7µM*,?,11.2µM*,55.4%,50.1µM*
CCOC(=O)c1cnc2nc(C(F)(F)F)[nH]n2c1=O,?,19.0%,?,0.7%,-25.0%
CC(=O)/C(N=Nc1cc2c(cc1[N+](=O)[O-])OCCO2)=C(\C)O,-12.5%,-10.6%,-10.4%,-14.9%,17.8µM*
CNc1ccc(/C=C(\CCC(=O)O)c2nc3ccccc3s2)cc1[N+](=O)[O-],?,28.6%,44.7µM*,-22.8%,-17.4%
COc1ccccc1-c1noc2ncnc(Nc3cccc(C)c3C)c12,/,43.9%,-0.5%,-0.6%,-20.0%
SMILES,G9a inh,HP1b binding inh,BAZ2B inh,GLS inh,JMJD2A Tudor inh
Cc1cc(C(=O)N/N=C/c2cccc([N+](=O)[O-])c2O)n[nH]1,22.8%[59 µM],30.9%,31.6µM*,-11.0%,50.1µM*
CCOc1ccc(N2CC(C(=O)Nc3nnc(SCCOC)s3)CC2=O)cc1 (stereo unspecified),70.8µM*,0.8%,-1.0%,0.3%,-16.1%
Cc1cc(C)n2c(SCC(O)=C(C#N)c3nc4ccccc4[nH]3)nnc2n1,/,-4.3%,/,-4.5%,-24.8%
COc1ccc(/C(O)=C2/C(=O)C(=O)N(Cc3ccco3)C2c2cccs2)cc1 (stereo unspecified),10.4%[59 µM],28.9%,?,13.5%,-19.8%
COc1ccc2cc3c(N)c(C(=O)N4CCCC4)sc3nc2c1,?,32.8%,?,-19.1%,?
Cc1nc(C(=O)O)nn1-c1cc(Cl)ccc1Cl,44.7µM*,29.6%,?,-1.0%,-11.2%
CS(=O)(=O)N1CCC(Oc2cccc(C(=O)NCCCC3CCCC3)c2)CC1,/,31.3%,/,-9.1%,-14.1%
Cc1ccc(OCC(=O)c2cc(C)n(-c3cc(C)on3)c2C)c([N+](=O)[O-])n1,50.1µM*,-9.5%,?,-0.7%,-31.8%
O=C(c1cnccn1)N1CCC2(CC1)CCN(C(c1ccccc1)c1ccccc1)CC2,-18.0%[12.7 µM],/,/,/,/
c1c2c(cc3sc(N4CCCCC4)nc13)OCO2,10µM*,-31.2%,?,-2.6%,-34.9%
COC(=O)c1cccc(NC(=O)CN2CCN(Cc3ccccc3)CC2)c1,?,55.1%,4.6%,-3.2%,-21.9%
O=C(NCCN1CCOCC1)c1ccc([N+](=O)[O-])cc1[N+](=O)[O-],-14.4%[59 µM],27.6%,14.2%,1.8%,0.3%
NC(COCc1ccccc1)c1csc(NC(=O)Nc2cccc(Cl)c2)n1 (stereo unspecified),/,/,/,9.6%,/
COc1ccccc1N1CCN(C(=O)CSc2nnc(NC(=O)C3CC3)s2)CC1,-7.4%,39.5%,6.2%,21.4%,0.7%
CC1(C)Nc2ccc(O)cc2-c2c1ssc2=S,8.91µM*,50.1µM*,44.7µM*,21.1%,39.8µM*
Cc1cc(C)c(N=C2CCCN2Cc2ccccc2)c(C#N)c1,13.9%[59 µM],93.9%,42.6%,1.7%,54.0%
COC(=O)c1sccc1S(=O)(=O)Nc1ccc(N2CCCCC2)cc1,/,?,35.5µM*,1.2%,?
CCc1cccc(NC(=O)CC(c2ccc(OC)cc2)N2Cc3ccccc3C2=O)c1 (stereo unspecified),-8.8%[59 µM],?,-19.7%,-11.6%,-24.1%
